{
  "source": "the supplement of paper PMC11001985",
  "data": [
    {"compound": "C#CCNC(=O)CCSSCCC(=O)NCCc1ccc(C=O)c(C=O)c1", "experiment": "lysine labeling ratio R10:1 (500 µM / 50 µM probe), SILAC-ABPP in living cells; higher = lower intrinsic lysine reactivity toward the probe, active = 2 or less", "conditions": "HeLa; probe concentrations 500 vs 50 µM", "in_short": "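The two probe levels, 50 µM and 500 µM, of an alkyne-tagged, disulfide-linked lysine probe were applied to living light and heavy SILAC HeLa cells in PBS at room temperature, and the labels were run in both forward and reverse orientation. Mixed lysates underwent biotin-azide click chemistry, trypsin digestion, neutravidin capture, DTT release and alkylation before LC-MS/MS on a TIMS-TOF Pro. R is the filtered median high-probe/low-probe MS1 peptide ratio for each lysine, summarised as the median over forward and reverse replicates. Nothing above 20 is reported; such values are set to 20.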", "values": [
      {"target": "UniProt P62249 (lysine site: K4)", "lysine labeling ratio R10:1": "5.53 (inactive)"},
      {"target": "SPTAN1 (lysine site: K1334) (UniProt Q13813)", "lysine labeling ratio R10:1": "3.63 (inactive)"},
      {"target": "UniProt Q15149 (lysine site: K1520)", "lysine labeling ratio R10:1": "3.8 (inactive)"},
      {"target": "TXNDC5 (lysine site: K429) (UniProt Q8NBS9)", "lysine labeling ratio R10:1": "0.74 (active)"},
      {"target": "HNRNPC (lysine site: K98) (UniProt P07910)", "lysine labeling ratio R10:1": "3.25 (inactive)"},
      {"target": "SPTBN1 (lysine site: K2177) (UniProt Q01082)", "lysine labeling ratio R10:1": "14.1 (inactive)"},
      {"target": "ITGA2 (lysine site: K603) (UniProt P17301)", "lysine labeling ratio R10:1": "1.54 (active)"},
      {"target": "ITGA1 (lysine site: K546) (UniProt P56199)", "lysine labeling ratio R10:1": "0.96 (active)"},
      {"target": "RALA (lysine site: K159) (UniProt P11233)", "lysine labeling ratio R10:1": "0.885 (active)"},
      {"target": "MYO1C (lysine site: K404) (UniProt O00159)", "lysine labeling ratio R10:1": "1.66 (active)"},
      {"target": "TMEM132A (lysine site: K820) (UniProt Q24JP5)", "sequence (Q24JP5 whole entry)": "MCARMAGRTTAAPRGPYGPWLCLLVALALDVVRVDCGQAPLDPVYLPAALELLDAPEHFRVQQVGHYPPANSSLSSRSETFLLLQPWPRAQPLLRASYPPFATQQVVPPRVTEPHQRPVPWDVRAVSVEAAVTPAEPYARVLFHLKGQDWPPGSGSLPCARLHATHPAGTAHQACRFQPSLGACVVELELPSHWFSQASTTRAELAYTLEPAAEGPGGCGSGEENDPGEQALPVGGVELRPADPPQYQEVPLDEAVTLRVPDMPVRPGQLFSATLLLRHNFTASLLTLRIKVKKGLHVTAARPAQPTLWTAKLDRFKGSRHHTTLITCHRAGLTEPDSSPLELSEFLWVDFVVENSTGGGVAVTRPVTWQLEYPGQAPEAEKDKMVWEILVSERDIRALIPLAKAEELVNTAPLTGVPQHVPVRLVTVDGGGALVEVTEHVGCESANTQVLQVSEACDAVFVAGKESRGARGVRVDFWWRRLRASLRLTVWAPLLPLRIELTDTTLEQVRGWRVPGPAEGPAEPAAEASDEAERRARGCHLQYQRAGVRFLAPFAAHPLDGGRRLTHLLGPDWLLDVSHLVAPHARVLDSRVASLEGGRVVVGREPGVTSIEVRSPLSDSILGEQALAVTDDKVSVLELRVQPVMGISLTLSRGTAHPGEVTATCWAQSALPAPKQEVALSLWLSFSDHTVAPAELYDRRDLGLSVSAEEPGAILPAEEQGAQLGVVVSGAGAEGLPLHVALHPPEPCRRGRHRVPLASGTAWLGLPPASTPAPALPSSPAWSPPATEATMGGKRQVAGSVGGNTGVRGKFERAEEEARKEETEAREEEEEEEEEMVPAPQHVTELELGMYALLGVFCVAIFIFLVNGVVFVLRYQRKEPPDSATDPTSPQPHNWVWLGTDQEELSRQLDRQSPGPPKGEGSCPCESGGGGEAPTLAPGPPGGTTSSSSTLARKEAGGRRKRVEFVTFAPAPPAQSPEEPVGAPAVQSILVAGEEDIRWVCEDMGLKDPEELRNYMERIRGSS", "lysine labeling ratio R10:1": "2.33 (inactive)"},
      {"target": "AHNAK (lysine site: K5443) (UniProt Q09666)", "lysine labeling ratio R10:1": "0.97 (active)"},
      {"target": "PLXNB2 (lysine site: K1110) (UniProt O15031)", "lysine labeling ratio R10:1": "4.66 (inactive)"},
      {"target": "AGRN (lysine site: K1368) (UniProt O00468)", "lysine labeling ratio R10:1": "1.88 (active)"},
      {"target": "UniProt Q7L592 (lysine site: K72)", "lysine labeling ratio R10:1": "0.87 (active)"},
      {"target": "UniProt P60866 (lysine site: K59)", "lysine labeling ratio R10:1": "2.02 (inactive)"},
      {"target": "ANXA1 (lysine site: K185) (UniProt P04083)", "lysine labeling ratio R10:1": "3.58 (inactive)"},
      {"target": "WNT5A (lysine site: K171) (UniProt P41221)", "lysine labeling ratio R10:1": "3.57 (inactive)"},
      {"target": "EEF2 (lysine site: K572) (UniProt P13639)", "lysine labeling ratio R10:1": "2.79 (inactive)"},
      {"target": "UniProt Q16181 (lysine site: K408)", "lysine labeling ratio R10:1": "3.83 (inactive)"},
      {"target": "THBS1 (lysine site: K201) (UniProt P07996)", "lysine labeling ratio R10:1": "3.89 (inactive)"},
      {"target": "G6PD (lysine site: K432) (UniProt P11413)", "lysine labeling ratio R10:1": "1.85 (active)"},
      {"target": "MSLN (lysine site: K306) (UniProt Q13421)", "lysine labeling ratio R10:1": "1.74 (active)"},
      {"target": "NUMA1 (lysine site: K284) (UniProt Q14980)", "lysine labeling ratio R10:1": "2 (active)"},
      {"target": "CELSR2 (lysine site: K1846) (UniProt Q9HCU4)", "sequence (Q9HCU4 whole entry)": "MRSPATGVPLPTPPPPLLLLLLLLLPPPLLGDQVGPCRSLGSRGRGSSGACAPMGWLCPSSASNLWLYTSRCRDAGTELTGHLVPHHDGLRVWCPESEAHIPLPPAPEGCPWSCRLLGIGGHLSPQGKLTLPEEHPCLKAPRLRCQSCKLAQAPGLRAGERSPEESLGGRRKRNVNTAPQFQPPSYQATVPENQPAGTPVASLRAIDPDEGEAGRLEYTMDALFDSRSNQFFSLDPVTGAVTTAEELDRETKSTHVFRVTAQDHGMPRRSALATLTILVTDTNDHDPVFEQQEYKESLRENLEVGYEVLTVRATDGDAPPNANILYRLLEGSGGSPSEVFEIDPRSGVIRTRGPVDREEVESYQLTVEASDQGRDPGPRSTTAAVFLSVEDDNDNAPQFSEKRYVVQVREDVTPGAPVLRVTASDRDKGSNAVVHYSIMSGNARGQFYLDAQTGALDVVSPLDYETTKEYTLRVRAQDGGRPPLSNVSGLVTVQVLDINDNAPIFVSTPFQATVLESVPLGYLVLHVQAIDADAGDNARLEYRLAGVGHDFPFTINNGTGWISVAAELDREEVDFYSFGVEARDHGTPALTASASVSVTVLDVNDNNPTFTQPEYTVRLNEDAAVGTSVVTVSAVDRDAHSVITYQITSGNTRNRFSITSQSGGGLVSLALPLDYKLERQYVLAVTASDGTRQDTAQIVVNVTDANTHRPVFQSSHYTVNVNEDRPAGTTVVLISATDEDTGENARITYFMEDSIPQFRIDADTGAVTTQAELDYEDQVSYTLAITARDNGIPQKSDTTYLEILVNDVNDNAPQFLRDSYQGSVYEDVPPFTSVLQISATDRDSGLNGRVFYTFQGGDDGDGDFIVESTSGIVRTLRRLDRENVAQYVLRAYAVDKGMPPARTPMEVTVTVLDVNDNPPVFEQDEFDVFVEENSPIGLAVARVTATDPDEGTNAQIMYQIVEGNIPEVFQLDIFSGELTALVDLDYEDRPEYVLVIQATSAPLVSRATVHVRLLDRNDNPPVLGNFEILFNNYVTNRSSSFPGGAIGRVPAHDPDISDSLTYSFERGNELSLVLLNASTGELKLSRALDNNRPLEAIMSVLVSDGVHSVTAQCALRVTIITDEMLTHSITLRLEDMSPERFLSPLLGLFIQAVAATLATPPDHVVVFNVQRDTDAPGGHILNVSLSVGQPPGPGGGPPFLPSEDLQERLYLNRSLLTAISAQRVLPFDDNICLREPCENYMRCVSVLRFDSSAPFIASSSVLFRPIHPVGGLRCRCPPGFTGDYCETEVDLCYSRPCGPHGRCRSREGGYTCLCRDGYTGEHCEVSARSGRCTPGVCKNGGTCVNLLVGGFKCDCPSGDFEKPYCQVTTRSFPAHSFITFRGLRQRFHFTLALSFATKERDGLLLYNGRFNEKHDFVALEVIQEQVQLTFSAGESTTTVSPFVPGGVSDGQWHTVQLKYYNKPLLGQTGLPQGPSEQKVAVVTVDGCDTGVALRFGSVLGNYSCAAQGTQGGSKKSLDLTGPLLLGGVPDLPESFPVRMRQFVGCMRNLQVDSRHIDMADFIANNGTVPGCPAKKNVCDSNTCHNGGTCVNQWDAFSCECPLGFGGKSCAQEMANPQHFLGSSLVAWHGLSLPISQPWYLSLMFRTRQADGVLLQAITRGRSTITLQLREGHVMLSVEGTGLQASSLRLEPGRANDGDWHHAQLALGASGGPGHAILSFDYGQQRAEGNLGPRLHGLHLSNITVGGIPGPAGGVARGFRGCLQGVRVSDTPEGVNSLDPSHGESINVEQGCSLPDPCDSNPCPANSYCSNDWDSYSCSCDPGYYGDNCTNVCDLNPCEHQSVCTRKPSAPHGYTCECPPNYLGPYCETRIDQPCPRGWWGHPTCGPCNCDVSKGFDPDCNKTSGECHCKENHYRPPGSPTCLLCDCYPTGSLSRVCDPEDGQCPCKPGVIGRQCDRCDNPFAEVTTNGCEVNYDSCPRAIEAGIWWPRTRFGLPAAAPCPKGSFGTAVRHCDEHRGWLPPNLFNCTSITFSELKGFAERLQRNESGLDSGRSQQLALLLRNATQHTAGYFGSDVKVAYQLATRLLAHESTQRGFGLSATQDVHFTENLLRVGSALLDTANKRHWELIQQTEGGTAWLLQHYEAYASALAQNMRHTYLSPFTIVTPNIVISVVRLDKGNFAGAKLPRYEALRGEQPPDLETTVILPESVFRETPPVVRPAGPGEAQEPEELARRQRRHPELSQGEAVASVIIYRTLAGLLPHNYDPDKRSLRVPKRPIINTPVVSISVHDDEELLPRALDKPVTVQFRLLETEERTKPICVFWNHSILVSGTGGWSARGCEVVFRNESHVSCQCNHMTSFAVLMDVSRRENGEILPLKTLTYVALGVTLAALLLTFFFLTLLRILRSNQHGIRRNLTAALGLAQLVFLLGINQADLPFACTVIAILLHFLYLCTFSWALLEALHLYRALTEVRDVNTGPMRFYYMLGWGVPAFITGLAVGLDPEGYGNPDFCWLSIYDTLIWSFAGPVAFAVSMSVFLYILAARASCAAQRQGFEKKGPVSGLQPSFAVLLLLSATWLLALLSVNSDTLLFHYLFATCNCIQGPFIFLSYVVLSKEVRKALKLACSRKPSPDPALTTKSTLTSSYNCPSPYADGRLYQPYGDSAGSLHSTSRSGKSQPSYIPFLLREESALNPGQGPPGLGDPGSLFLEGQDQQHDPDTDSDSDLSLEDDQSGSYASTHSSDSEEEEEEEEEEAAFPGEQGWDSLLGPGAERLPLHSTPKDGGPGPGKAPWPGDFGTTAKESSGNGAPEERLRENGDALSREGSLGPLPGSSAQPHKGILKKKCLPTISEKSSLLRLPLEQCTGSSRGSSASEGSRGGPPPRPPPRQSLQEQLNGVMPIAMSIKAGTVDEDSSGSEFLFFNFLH", "lysine labeling ratio R10:1": "3.09 (inactive)"},
      {"target": "UniProt P25705 (lysine site: K194)", "lysine labeling ratio R10:1": "1.81 (active)"},
      {"target": "UniProt P0C0S5 (lysine site: K14)", "lysine labeling ratio R10:1": "1.12 (active)"},
      {"target": "UniProt Q15149 (lysine site: K300)", "lysine labeling ratio R10:1": "2.94 (inactive)"},
      {"target": "L1CAM (lysine site: K301) (UniProt P32004)", "lysine labeling ratio R10:1": "4.21 (inactive)"},
      {"target": "SMOC1 (lysine site: K308) (UniProt Q9H4F8)", "lysine labeling ratio R10:1": "4.95 (inactive)"},
      {"target": "CELSR2 (lysine site: K2121) (UniProt Q9HCU4)", "lysine labeling ratio R10:1": "2.98 (inactive)"},
      {"target": "FN1 (lysine site: K249) (UniProt P02751)", "lysine labeling ratio R10:1": "2.7 (inactive)"},
      {"target": "SPTBN1 (lysine site: K1878) (UniProt Q01082)", "lysine labeling ratio R10:1": "4.5 (inactive)"},
      {"target": "TALDO1 (lysine site: K321) (UniProt P37837)", "lysine labeling ratio R10:1": "0.79 (active)"},
      {"target": "ITGA6 (lysine site: K404) (UniProt P23229)", "sequence (P23229 whole entry)": "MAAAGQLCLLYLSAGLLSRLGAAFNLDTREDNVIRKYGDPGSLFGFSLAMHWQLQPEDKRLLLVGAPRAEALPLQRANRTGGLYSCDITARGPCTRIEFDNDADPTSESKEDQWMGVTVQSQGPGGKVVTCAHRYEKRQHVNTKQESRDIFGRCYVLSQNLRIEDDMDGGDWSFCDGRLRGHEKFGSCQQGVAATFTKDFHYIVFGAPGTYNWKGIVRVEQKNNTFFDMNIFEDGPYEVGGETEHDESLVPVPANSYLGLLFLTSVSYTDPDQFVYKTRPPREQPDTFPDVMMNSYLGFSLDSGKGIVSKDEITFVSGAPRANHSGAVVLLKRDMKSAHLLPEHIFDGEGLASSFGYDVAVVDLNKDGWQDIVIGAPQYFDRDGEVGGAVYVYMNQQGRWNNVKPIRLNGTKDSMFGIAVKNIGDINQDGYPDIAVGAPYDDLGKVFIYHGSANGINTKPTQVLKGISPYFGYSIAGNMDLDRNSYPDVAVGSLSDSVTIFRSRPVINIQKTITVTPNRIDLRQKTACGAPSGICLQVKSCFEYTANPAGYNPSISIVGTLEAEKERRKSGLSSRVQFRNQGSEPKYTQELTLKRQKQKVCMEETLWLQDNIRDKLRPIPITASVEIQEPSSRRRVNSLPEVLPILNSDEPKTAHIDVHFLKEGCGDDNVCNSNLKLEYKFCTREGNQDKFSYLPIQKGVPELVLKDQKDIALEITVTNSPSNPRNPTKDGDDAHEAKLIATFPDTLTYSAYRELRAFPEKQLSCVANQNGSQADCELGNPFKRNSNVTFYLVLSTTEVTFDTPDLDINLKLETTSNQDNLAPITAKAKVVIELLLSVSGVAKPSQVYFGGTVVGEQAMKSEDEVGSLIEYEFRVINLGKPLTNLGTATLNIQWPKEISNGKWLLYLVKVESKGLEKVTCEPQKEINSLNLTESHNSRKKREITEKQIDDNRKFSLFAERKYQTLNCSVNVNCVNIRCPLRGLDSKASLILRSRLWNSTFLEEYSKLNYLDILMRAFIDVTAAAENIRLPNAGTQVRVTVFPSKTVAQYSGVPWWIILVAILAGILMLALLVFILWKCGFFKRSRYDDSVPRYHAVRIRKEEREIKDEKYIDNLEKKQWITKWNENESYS", "lysine labeling ratio R10:1": "6.64 (inactive)"},
      {"target": "UniProt Q9NY47 (lysine site: K270)", "lysine labeling ratio R10:1": "2.85 (inactive)"},
      {"target": "SEMA3C (lysine site: K40) (UniProt Q99985)", "lysine labeling ratio R10:1": "3.38 (inactive)"},
      {"target": "ARL6IP5 (lysine site: K31) (UniProt O75915)", "lysine labeling ratio R10:1": "0.953 (active)"},
      {"target": "PPIC (lysine site: K49) (UniProt P45877)", "lysine labeling ratio R10:1": "1.58 (active)"},
      {"target": "ITGA6 (lysine site: K946) (UniProt P23229)", "lysine labeling ratio R10:1": "2.37 (inactive)"}
    ]}
  ]
}
